Data from PubChem BioAssay (EPA / NIEHS).
Activity calls are given as the source filed them. The calls were made as follows: active = hit-call score of the fitted dose curve at least 0.9, where 1 is the maximum; inactive = score below 0.9.

Columns and labels:
[1] = read-out: Vascular endothelial growth factor receptor 2 (Homo sapiens) (UniProt P35968); test: BSK_4H_VEGFRII: BioMAP Diversity Plus: 4H Assay for Vascular endothelial growth factor receptor 2 (VEGFR2) Biomarker Activity (AID 2283031); conditions: primary human endothelial cells (HUVEC); actives raise or lower the signal;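 as to AC50: cell-surface VEGFR2 protein level quantified by ELISA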
How it was run: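 Primary human umbilical vein endothelial cells in the BioMAP 4H system were dosed with test chemical, and 24 h later VEGFRII was measured by ELISA. Activity was fitted bidirectionally against DMSO as negative control and baseline.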

[2] = read-out: Human Leukocyte Antigen - DR isotype (HLADR), HLA-DRA (gene 3122); test: BSK_BE3C_HLADR: BioMAP Diversity Plus: BE3C Assay for Human Leukocyte Antigen - DR isotype (HLADR) Biomarker Activity (AID 2283032); conditions: primary human bronchial epithelial cells; actives raise or lower the signal
How it was run: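 BioMAP BE3C format: human bronchial epithelium, 24 h compound treatment, ELISA detection of HLA-DR, with bidirectional analysis relative to DMSO.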

[3] = read-out: Vascular cell adhesion molecule 1 (VCAM1), VCAM1 (gene 7412); test: BSK_4H_VCAM1: BioMAP Diversity Plus: 4H Assay for Vascular cell adhesion molecule 1 (VCAM1) Biomarker Activity (AID 2283033); conditions: primary human endothelial cells (HUVEC); actives raise or lower the signal
How it was run: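 In this human endothelial (HUVEC) system, biomarker ELISA was run 24 h after compound addition, and total protein in parallel wells was assessed by SRB at 560 nm; DMSO served as negative control.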

[4] = read-out: Interferon-gamma inducible Protein 10 (IP10), CXCL10 (gene 3627); test: BSK_BE3C_IP10: BioMAP Diversity Plus: BE3C Assay for Interferon-gamma inducible Protein 10 (IP10) Biomarker Activity (AID 2283034); conditions: primary human bronchial epithelial cells; actives raise or lower the signal
How it was run: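 BE3C cells (human bronchial epithelial, primary); 24 h exposure; ELISA for IP-10; DMSO-referenced bidirectional fit.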

[5] = read-out: Monokine induced gamma interferon (MIG), CXCL9 (gene 4283); test: BSK_BE3C_MIG: BioMAP Diversity Plus: BE3C Assay for Monokine induced gamma interferon (MIG) Biomarker Activity (AID 2283035); conditions: primary human bronchial epithelial cells; actives raise or lower the signal
How it was run: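 Dose cells (human primary bronchial epithelial), incubate 24 h, quantify MIG by ELISA, then fit concentration–response in both directions relative to DMSO control.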

[6] = read-out: Transforming growth factor beta 1 (TGFb1), TGFB1 (gene 7040); test: BSK_BE3C_TGFb1: BioMAP Diversity Plus: BE3C Assay for Transforming growth factor beta 1 (TGFb1) Biomarker Activity (AID 2283036); conditions: primary human bronchial epithelial cells; actives raise or lower the signal
How it was run: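 TGF-b1 measured via ELISA, 24 h after chemical dosing of human bronchial epithelial cells (BE3C). Overt cytotoxicity assessed in parallel by SRB (0.1%, TCA-fixed, 560 nm); analysis bidirectional relative to DMSO.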

[7] = read-out: Plasminogen activator inhibitor-1 (PAI1), SERPINE1 (gene 5054); test: BSK_BE3C_PAI1: BioMAP Diversity Plus: BE3C Assay for Plasminogen activator inhibitor-1 (PAI1) Biomarker Activity (AID 2283037); conditions: primary human bronchial epithelial cells; actives raise or lower the signal
How it was run: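 In this multiplexed primary-cell system, bronchial epithelial cells receive test chemical and are sampled at 24 h. PAI-1 is read by ELISA, with DMSO serving as negative control for bidirectional fitting.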

[8] = read-out: urokinase plasminogen activator (uPA), PLAU (gene 5328); test: BSK_BE3C_uPA: BioMAP Diversity Plus: BE3C Assay for urokinase plasminogen activator (uPA) Biomarker Activity (AID 2283038); conditions: primary human bronchial epithelial cells; actives raise or lower the signal
How it was run: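 Human primary bronchial epithelial cells were exposed to chemical for 24 h, then uPA levels were measured by ELISA. Responses were fitted bidirectionally against DMSO as negative control and baseline. Parallel SRB staining of total protein gauged overt cytotoxicity.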

[9] = read-out: Interleukin-6 (IL6), IL6 (gene 3569); test: BSK_CASM3C_IL6: BioMAP Diversity Plus: CASM3C Assay for Interleukin-6 (IL6) Biomarker Activity for (AID 2283040); conditions: primary human coronary artery smooth muscle cells; actives raise or lower the signal
[10] = read-out: Tissue plasminogen activator (tPA), PLAT (gene 5327); test: BSK_BE3C_tPA: BioMAP Diversity Plus: BE3C Assay for Tissue plasminogen activator (tPA) Biomarker Activity (AID 2283041); conditions: primary human bronchial epithelial cells; actives raise or lower the signal
How it was run: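 Using human lung primary bronchial epithelial cells, tPA was measured by ELISA 24 h after dosing; data fitted relative to DMSO.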

[11] = read-out: Interleukin-8 (IL8), CXCL8 (gene 3576); test: BSK_CASM3C_IL8: BioMAP Diversity Plus: CASM3C Assay for Interleukin-8 (IL8) Biomarker Activity (AID 2283042); conditions: primary human coronary artery smooth muscle cells; actives raise or lower the signal;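 also: IL-8 protein level quantified by ELISA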
[12] = read-out: Human Leukocyte Antigen - DR isotype (HLADR), HLA-DRA (gene 3122); test: BSK_CASM3C_HLADR: BioMAP Diversity Plus: CASM3C Assay for Human Leukocyte Antigen - DR isotype (HLADR) Biomarker Activity (AID 2283043); conditions: primary human coronary artery smooth muscle cells; actives raise or lower the signal;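 also: cell-surface HLA-DR protein level quantified by ELISA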
[13] = read-out: Macrophage colony-stimulating factor (MCSF), CSF1 (gene 1435); test: BSK_CASM3C_MCSF: BioMAP Diversity Plus: CASM3C Assay for Macrophage colony-stimulating factor (MCSF) Biomarker Activity (AID 2283044); conditions: primary human coronary artery smooth muscle cells; actives raise or lower the signal;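 also: M-CSF protein amount quantified by ELISA after 24 h exposure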
[14] = read-out: Low-density lipoprotein receptor (LDLR), LDLR (gene 3949); test: BSK_CASM3C_LDLR: BioMAP Diversity Plus: CASM3C Assay for Low-density lipoprotein receptor (LDLR) Biomarker Activity (AID 2283045); conditions: primary human coronary artery smooth muscle cells; actives raise or lower the signal;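 also: LDLR protein level on the cell surface quantified by ELISA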
[15] = read-out: Monocyte Chemoattractant Protein-1 (MCP1), CCL2 (gene 6347); test: BSK_CASM3C_MCP1: BioMAP Diversity Plus: CASM3C Assay for Monocyte Chemoattractant Protein-1 (MCP1) Biomarker Activity (AID 2283046); conditions: primary human coronary artery smooth muscle cells; actives raise or lower the signal;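 also: MCP-1 level quantified by ELISA 24 h after dosing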
[16] = BSK_CASM3C_Proliferation: Cell Proliferation Assessment in the BioMAP Diversity Plus: CASM3C Assay (AID 2283047); conditions: primary human coronary artery smooth muscle cells;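 also: sulforhodamine B total protein stain as relative cell number at 560 nm; sub-confluent cells exposed 48 h before staining; fitted both ways against DMSO so gain or loss of cell number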
[17] = read-out: Monokine induced gamma interferon (MIG), CXCL9 (gene 4283); test: BSK_CASM3C_MIG: BioMAP Diversity Plus: CASM3C Assay for Monokine induced gamma interferon (MIG) Biomarker Activity (AID 2283048); conditions: primary human coronary artery smooth muscle cells; actives raise or lower the signal
[18] = read-out: serum amyloid A (SAA), SAA1 (gene 6288); test: BSK_CASM3C_SAA: BioMAP Diversity Plus: CASM3C Assay for serum amyloid A (SAA) Biomarker Activity (AID 2283049); conditions: primary human coronary artery smooth muscle cells; actives raise or lower the signal;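 also: SAA protein level quantified by ELISA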
[19] = BSK_CASM3C_SRB: Viability Assessment in the BioMAP Diversity Plus: CASM3C Assay (AID 2283050); conditions: primary human coronary artery smooth muscle cells;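 also: total protein by SRB staining as cytotoxicity measure in parallel cultures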
[20] = read-out: Urokinase-type plasminogen activator receptor (uPAR), PLAUR (gene 5329); test: BSK_BE3C_uPAR: BioMAP Diversity Plus: BE3C Assay for Urokinase-type plasminogen activator receptor (uPAR) Biomarker Activity (AID 2283039); conditions: primary human bronchial epithelial cells; actives raise or lower the signal
How it was run: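 Chemically treated human bronchial epithelial cells (lung primary) are assayed for uPAR by ELISA after 24 h, with data fitted in both directions using DMSO as negative control.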

Measured: AC50

CCCN(CCC)c1c([N+](=O)[O-])cc(C(F)(F)F)cc1[N+](=O)[O-]
active: [3] 28.2 µM | [4] 25.1 µM
inactive: [1] | [2] | [5] | [6] | [7] | [8] | [9] | [10] | [11] | [12] | [13] | [14] | [15] | [16] | [17] | [18] | [19]

O=S1OCC2C(CO1)C1(Cl)C(Cl)=C(Cl)C2(Cl)C1(Cl)Cl (stereo unspecified)
inactive: [9] | [14]
active: [1] 34.8 µM | [2] 26.6 µM | [3] 36.5 µM | [4] 17.8 µM | [5] 34.4 µM | [6] 39.1 µM | [7] 28.8 µM | [8] 30.3 µM | [10] 21.5 µM | [11] 29.6 µM | [12] 32.5 µM | [13] 31.5 µM | [15] 31.7 µM | [16] 32.7 µM | [17] 32.1 µM | [18] 32.7 µM | [19] 32.4 µM

CN1CSC(=S)N(C)C1
active: [2] 20 µM | [3] 16.9 µM | [9] 16.4 µM | [16] 14.5 µM
inactive: [1] | [4] | [5] | [6] | [7] | [8] | [20] | [10] | [11] | [12] | [14] | [15] | [17] | [18] | [19]

CNC(=O)/C=C(\C)OP(=O)(OC)OC
inactive: [1] | [2] | [3] | [4] | [5] | [6] | [7] | [8] | [9] | [10] | [11] | [12] | [13] | [14] | [15] | [16] | [17] | [18] | [19]

O=C(Nc1ccccc1)Nc1cnns1
inactive: [1] | [2] | [3] | [4] | [5] | [6] | [7] | [8] | [9] | [10] | [11] | [12] | [13] | [14] | [15] | [16] | [17] | [18] | [19]

O=[N+]([O-])c1c(Cl)c(Cl)c(Cl)c(Cl)c1Cl
active: [3] 19.3 µM
inactive: [1] | [2] | [5] | [6] | [7] | [8] | [20] | [9] | [10] | [11] | [12] | [13] | [14] | [15] | [16] | [17] | [18] | [19]

COP(=S)(OC)Oc1ccc([N+](=O)[O-])cc1
inactive: [1] | [2] | [4] | [5] | [7] | [8] | [20] | [9] | [10] | [11] | [12] | [13] | [14] | [16] | [17] | [18] | [19]
active: [3] 20.1 µM | [6] 9.07 µM | [15] 0.877 µM

CCc1ccc(C(=O)NN(C(=O)c2cc(C)cc(C)c2)C(C)(C)C)cc1
active: [16] 22.9 µM
inactive: [1] | [2] | [3] | [4] | [5] | [6] | [7] | [8] | [9] | [10] | [11] | [12] | [13] | [14] | [15] | [17] | [18] | [19]

O=C1c2ccccc2C(=O)N1SC(Cl)(Cl)Cl
inactive: [1] | [3] | [10] | [14] | [18]
active: [2] 30.6 µM | [4] 35 µM | [5] 35.7 µM | [6] 31.6 µM | [7] 20 µM | [8] 28.7 µM | [9] 30.3 µM | [11] 38.6 µM | [12] 28.7 µM | [13] 16 µM | [15] 30 µM | [16] 18.8 µM | [17] 30.4 µM | [19] 29 µM

N#Cc1c(Cl)c(Cl)c(Cl)c(C#N)c1Cl
active: [1] 1.44 µM | [2] 1.7 µM | [3] 1.16 µM | [4] 2.35 µM | [5] 3.01 µM | [6] 3.94 µM | [7] 2.5 µM | [8] 1.69 µM | [20] 3.98 µM | [9] 3.56 µM | [10] 3.97 µM | [11] 3.36 µM | [12] 6.09 µM | [13] 3.31 µM | [15] 3.56 µM | [16] 0.148 µM | [17] 2.14 µM | [18] 4.82 µM | [19] 2 µM
inactive: [14]

COc1nn(CSP(=S)(OC)OC)c(=O)s1
inactive: [1] | [2] | [3] | [5] | [6] | [7] | [8] | [20] | [9] | [10] | [11] | [12] | [13] | [14] | [15] | [16] | [17] | [18] | [19]
